For 19 molecules, Potency and outcome results are on record in PubChem BioAssay (Tox21).

The nature of test [1]: qHTS assay to identify small molecule antagonists of the thyroid receptor (TR) signaling pathway (AID 743065). Further: nearly all actives have a fitted effect of over 55% in size. Further: potency means the concentration at half of the fitted maximal effect. Put shortly:
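GH3.TRE-Luc rat pituitary cells carrying two TR response elements driving luciferase were plated for 4 h, given compound plus 1 nM T3 (final), and incubated 23.5 h at 37 C. ONE-Glo luminescence measured reporter inhibition; CellTiter-Fluor fluorescence tracked cytotoxicity.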

Test [2] has as its system thyroid hormone receptor (rat, GH3 cells). Nature of the test: qHTS assay to identify small molecule agonists of the thyroid receptor (TR) signaling pathway (AID 743066; calls by dose curve). On the technique in general: In qHTS, concentration-response curves come from the screen itself.
Test [3] in a line: qHTS assay to identify small molecule antagonists of the estrogen receptor alpha (ER-alpha) signaling pathway - cell viability counter screen (AID 743074; calls by dose curve;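 further: HEK293 cells carrying ER-alpha-UAS-bla reporter stimulated with 17beta-estradiol; nearly all actives have a fitted effect of over 45% in size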).
Test [4] in a line: qHTS assay for small molecule agonists of the antioxidant response element (ARE) signaling pathway - cell viability counter screen (AID 743203; calls by dose curve; further: nearly all actives have a fitted effect of over 55% in size). Put shortly: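 Luminescence read-out (CellTiter-Glo, 30 min at room temperature) measured cell viability in the same wells as the ARE beta-lactamase reporter. HepG2 ARE-bla cells were treated with compounds for 16 hrs at 37C/5% CO2.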

Test [5] is described as follows: qHTS assay for small molecule activators of the heat shock response signaling pathway - cell viability counter screen (AID 743209). Further: nearly all actives have a fitted effect of over 50% in size. Put shortly:
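HSE-bla HeLa; 1500 cells/well; overnight 37 C, 5% CO2; compound 5 h 37 C; LiveBLAzer B/G substrate 2.5 h RT; CellTiter-Glo 30 min RT; luminescence.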

Test [6] can be described thus: qHTS assay for small molecule activators of the heat shock response signaling pathway (AID 743210; active means well fitted activation curve with a large enough effect in the signal ratio in the repeat runs, with a control signal flat, not every such curve was filed as active; the % refers to the signal ratio;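 further: HeLa cells with beta-lactamase reporter driven by heat shock elements; series mostly up to about 63 µM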). Put shortly:
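Activation of heat shock element-controlled beta-lactamase expression is measured in HeLa cells by LiveBLAzer FRET fluorescence, with compound exposure lasting 5 h at 37 C and substrate loading 2.5 h at room temperature.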

The nature of test [7]: qHTS assay to identify small molecule agonists of the peroxisome proliferator-activated receptor delta (PPARd) signaling pathway - cell viability counter screen (AID 743211). Further: nearly all actives have a fitted effect of over 55% in size. The essentials: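 Tox21 library compounds, delivered in DMSO, were incubated 17 h with PPARd-bla HEK293H cells; cytotoxicity was taken from CellTiter-Glo luminescence read 30 min after reagent addition.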

Test [8] is described as follows: qHTS assay to identify aromatase inhibitors - cell viability counter screen (AID 743084).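 Further: cells stimulated with testosterone during compound exposure; nearly all actives have a fitted effect of over 55% in size.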
Test [9] addresses Peroxisome proliferator-activated receptor gamma (Homo sapiens) (UniProt P37231). Description: qHTS assay to identify small molecule antagonists of the peroxisome proliferator-activated receptor gamma (PPARg) signaling pathway (AID 743191; calls by dose curve; further: series mostly up to about 63 µM; nearly all actives have a fitted effect of over 30% in size). The essentials: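 GeneBLAzer PPARg UAS-bla HEK293H cells carrying a UAS-driven beta-lactamase reporter were plated at 3000 cells/well, preincubated 5 h at 37C, then given compound for 17 h at 37C; LiveBLAzer B/G FRET substrate was read after 1 h at room temperature.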

Test [10] is described as follows: qHTS assay to identify small molecule antagonists of the peroxisome proliferator-activated receptor gamma (PPARg) signaling pathway - cell viability counter screen (AID 743194). Further: nearly all actives have a fitted effect of over 55% in size. Put shortly: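 PPARg-UAS-bla HEK293H cells were plated, rested 5 h at 37 C, then treated with compounds plus rosiglitazone (50 nM final) for 17 h at 37 C; viability was then read by CellTiter-Glo luminescence after 30 min at room temperature.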

The nature of test [11]: qHTS assay for small molecule agonists of the antioxidant response element (ARE) signaling pathway (AID 743202; active means well fitted activation curve with a large enough effect in the signal ratio in the repeat runs, not every such curve was filed as active; the % refers to the signal ratio). Put shortly: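 Steps: seed ARE-bla HepG2 cells (2,000/well); incubate 5 h at 37 C; add compounds by pin tool; incubate 16 h at 37 C; add FRET substrate; read fluorescence after 2 h at RT.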
Test [12] is described as follows: qHTS assay to identify small molecule antagonists of the estrogen receptor alpha (ER-alpha) signaling pathway using the BG1 cell line - cell viability counter screen (AID 743081).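 Further: compound given together with 17beta-estradiol as the ER stimulus; series mostly up to about 70 µM; nearly all actives have a fitted effect of over 45% in size.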
Another test deals with Aromatase (Homo sapiens) (UniProt P11511). Nature of the test: qHTS assay to identify aromatase inhibitors (AID 743083).
Chain of Aromatase (Homo sapiens) (P11511 whole entry, looked up): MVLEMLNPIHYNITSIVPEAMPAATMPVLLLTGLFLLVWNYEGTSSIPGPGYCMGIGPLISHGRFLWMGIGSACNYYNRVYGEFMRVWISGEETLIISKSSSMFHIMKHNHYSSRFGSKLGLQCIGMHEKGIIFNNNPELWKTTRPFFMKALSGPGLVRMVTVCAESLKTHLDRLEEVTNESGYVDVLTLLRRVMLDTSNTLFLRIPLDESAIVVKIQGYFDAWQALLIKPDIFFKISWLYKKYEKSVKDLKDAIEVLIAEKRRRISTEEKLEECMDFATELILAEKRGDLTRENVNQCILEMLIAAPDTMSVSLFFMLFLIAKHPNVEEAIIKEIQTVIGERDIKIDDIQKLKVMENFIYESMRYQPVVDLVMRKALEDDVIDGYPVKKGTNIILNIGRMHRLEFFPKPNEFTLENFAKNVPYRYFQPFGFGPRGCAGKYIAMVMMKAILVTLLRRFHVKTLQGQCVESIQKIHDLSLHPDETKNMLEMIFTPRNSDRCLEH
Test [13] concerns the target Aryl hydrocarbon receptor (Homo sapiens) (UniProt P35869). Description: qHTS assay to identify small molecule that activate the aryl hydrocarbon receptor (AhR) signaling pathway (AID 743085).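 Further: HG2L7.5c1 human HepG2 liver cells with stably integrated DRE-driven firefly reporter; series mostly up to about 70 µM; nearly all actives have a fitted effect of over 15% in size.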 The essentials:
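A multiplexed format paired cell viability (CellTiter-Fluor fluorescence) with AhR-dependent luciferase output (ONE-Glo luminescence) in the same wells of HepG2 DRE-luc cells after 24 h compound exposure at 37C.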

Test [14] in a line: qHTS assay to identify small molecule that activate the aryl hydrocarbon receptor (AhR) signaling pathway - cell viability counter screen (AID 743086).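 Further: HepG2 liver cells carrying the AhR DRE luciferase reporter; series mostly up to about 70 µM; nearly all actives have a fitted effect of over 45% in size.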 Put shortly:
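HepG2-AhR-luc (HG2L7.5c1) cells, 4000/well, were preincubated 5 h at 37C, exposed to compound in qHTS format for 24 hr at 37C, then given CellTiter-Fluor for 30 min; viability was read as fluorescence in the reporter wells.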

For test [15], the target named is Peroxisome proliferator-activated receptor gamma (Homo sapiens) (UniProt P37231). Nature of the test: qHTS assay to identify small molecule agonists of the peroxisome proliferator-activated receptor gamma (PPARg) signaling pathway (AID 743094; active means well fitted activation curve with a large enough effect in the signal ratio in the repeat runs, not every such curve was filed as active; the % refers to the signal ratio). The essentials: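 HEK293H PPARg-bla cells, 5 h settle at 37C/5% CO2; compound (DMSO) 17 h, 37C; B/G FRET substrate 1 h RT; fluorescence intensity read-out. qHTS format.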
Chain of Peroxisome proliferator-activated receptor gamma (Homo sapiens) (P37231 whole entry, looked up): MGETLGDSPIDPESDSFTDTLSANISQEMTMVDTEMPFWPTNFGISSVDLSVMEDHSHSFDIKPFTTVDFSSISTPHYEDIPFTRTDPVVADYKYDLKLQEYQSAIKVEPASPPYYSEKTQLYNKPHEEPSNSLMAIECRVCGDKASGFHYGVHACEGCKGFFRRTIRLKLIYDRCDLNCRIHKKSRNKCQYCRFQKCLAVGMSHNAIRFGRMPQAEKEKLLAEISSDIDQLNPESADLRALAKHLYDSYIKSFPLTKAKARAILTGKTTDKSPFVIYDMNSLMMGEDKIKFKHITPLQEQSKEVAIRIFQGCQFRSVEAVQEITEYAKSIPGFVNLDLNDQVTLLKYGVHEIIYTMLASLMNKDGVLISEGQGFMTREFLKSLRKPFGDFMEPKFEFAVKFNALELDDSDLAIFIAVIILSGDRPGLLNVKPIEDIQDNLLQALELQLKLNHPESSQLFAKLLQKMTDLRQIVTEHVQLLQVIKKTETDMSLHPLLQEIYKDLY

SMILES strings stand for the structures. Records with an inconclusive call do not appear. The source made the active and inactive calls. Unless noted, the call rests on the fitted dose curve; in most records, active means well fitted curve in the direction sought with a large enough effect in the repeat runs; inconclusive means weak or mixed curves; inactive means no such curve, though single readings can be large; an effect the other way counts as inactive or inconclusive.

Chain of Aryl hydrocarbon receptor (Homo sapiens) (P35869 whole entry, looked up): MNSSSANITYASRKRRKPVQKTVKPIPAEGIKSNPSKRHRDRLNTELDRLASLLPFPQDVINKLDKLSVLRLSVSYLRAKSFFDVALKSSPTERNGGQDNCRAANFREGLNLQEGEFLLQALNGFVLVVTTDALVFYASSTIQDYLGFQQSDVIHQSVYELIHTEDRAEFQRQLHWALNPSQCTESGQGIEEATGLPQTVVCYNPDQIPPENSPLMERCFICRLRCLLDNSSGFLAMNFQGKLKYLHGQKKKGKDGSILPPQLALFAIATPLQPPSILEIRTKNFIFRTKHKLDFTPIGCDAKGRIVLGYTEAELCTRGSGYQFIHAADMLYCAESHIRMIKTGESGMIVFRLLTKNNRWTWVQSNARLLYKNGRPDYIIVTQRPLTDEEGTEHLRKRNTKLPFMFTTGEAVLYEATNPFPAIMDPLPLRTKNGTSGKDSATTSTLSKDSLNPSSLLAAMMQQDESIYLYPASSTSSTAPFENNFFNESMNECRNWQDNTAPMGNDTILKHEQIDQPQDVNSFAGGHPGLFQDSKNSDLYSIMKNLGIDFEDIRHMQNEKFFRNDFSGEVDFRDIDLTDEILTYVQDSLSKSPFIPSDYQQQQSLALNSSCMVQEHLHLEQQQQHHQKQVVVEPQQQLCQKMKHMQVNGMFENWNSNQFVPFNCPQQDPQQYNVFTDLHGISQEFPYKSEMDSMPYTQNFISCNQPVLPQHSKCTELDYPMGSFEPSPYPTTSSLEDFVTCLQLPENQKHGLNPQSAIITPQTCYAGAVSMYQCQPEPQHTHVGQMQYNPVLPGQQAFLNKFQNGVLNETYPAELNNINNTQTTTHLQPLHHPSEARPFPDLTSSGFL

As to `O=C1Nc2ccc([N+](=O)[O-])cc2C1=O`, the Potency result in test [1], in test [3], in [4], in [6] and in test [7] was “inactive” throughout. The result in test [2] and in test [5] was inactive.
As for `Cc1ccccc1C(=O)Nc1ccc(C(=O)N2CCCC(O)c3cc(Cl)ccc32)c(C)c1` (stereo unspecified), the Potency in [1] was 23.7 µM (active). The result in test [2] and in test [5] was inactive. Also, the Potency entry in test [3], in test [8], in test [9], in test [10], in test [11] and in test [4] was “inactive” in each case. In [6], the Potency entry is “inactive”.
As for `CCN(CC)C(=O)N(CC)CC`, the Potency result (in test [1]; in [3]; in test [12]; with Aromatase (Homo sapiens); in [8]; in test [13]) was “inactive” each time. Besides, the Potency result in [15], in test [9], in test [4], in [6] and in [7] was “inactive” each time. In addition, the call in [2], in [14] and in [5] was inactive.
On to `Cc1c(N)cccc1N`, for which the Potency result in test [1], in test [3], in test [12], in [8], in test [10] and in test [4] was “inactive” throughout. For the same molecule, the Potency entry in test [6] and in [7] was “inactive” in each case. The result in [2], in [14] and in test [5] was inactive.
In the case of `CN1CCC[C@@H]1Cc1c[nH]c2ccc(CCS(=O)(=O)c3ccccc3)cc12`, in test [1], the Potency is 21.1 µM (active). The molecule was classed as inactive in [2] and in test [5]. For the same molecule, the Potency result (in test [3]; in the test with Aromatase (Homo sapiens); in test [8]; in test [13]; in [10]; in test [11]) was “inactive” throughout. In addition, the Potency result in [4], in test [6] and in test [7] was “inactive” in each case.
In the case of `CC(=O)Nc1ccc(C)c(Cl)c1`, the Potency entry (in test [1]; in test [3]; in test [12]; with Aromatase (Homo sapiens); in test [8]; in test [15]) was “inactive” in each case. Further, the Potency entry in test [9], in [10], in test [11], in test [4], in test [6] and in test [7] was “inactive” in each case. In addition, the result in [2], in [14] and in test [5] was inactive.
Regarding `CCOC(=O)c1ccccc1O`, the Potency result (in test [1]; in test [3]; in test [12]; with Aromatase (Homo sapiens); in [8]; in test [13]) was “inactive” in each case. Moreover, the Potency result in test [15], in [10], in test [4], in test [6] and in test [7] was “inactive” in each case. For the same molecule, the call in test [2], in test [14] and in test [5] was inactive.
Take `CC(=O)Oc1cc(C(C)C)c(OCCN(C)C)cc1C`: the Potency result (in test [1]; in [3]; with Aromatase (Homo sapiens); in [8]; in test [13]; in [15]) was “inactive” in each case. Also, the Potency result in test [10], in [11], in [4], in [6] and in [7] was “inactive” throughout. For the same molecule, the molecule was classed as inactive in test [2], in test [14] and in [5].
Consider `C=CC(C)(O)CC/C=C(\C)CCC=C(C)C` (stereo unspecified), for which the Potency result (in [1]; in test [3]; in test [12]; with Aromatase (Homo sapiens); in [8]; in test [13]) was “inactive” throughout. The Potency result in test [15], in [10], in test [4], in [6] and in [7] was “inactive” throughout. For the same molecule, the result in [2], in test [14] and in test [5] was inactive.
In the case of `CN1[C@@H]2CC[C@H]1CC(OC(=O)c1c[nH]c3ccccc13)C2` (stereo partly specified), the Potency in test [1] was 26.6 µM (active). Further, the molecule was called inactive in [2] and in test [5]. Further, the Potency entry (in [3]; in test [12]; with Aromatase (Homo sapiens); in test [8]; in test [13]; in test [15]) was “inactive” in each case. Further, the Potency entry in test [9], in test [10], in [11], in [4], in [6] and in [7] was “inactive” in each case.
For `Cc1ccc(C(C)C)cc1O`, the Potency result (in [1]; in test [3]; in test [12]; with Aromatase (Homo sapiens); in [8]; in [13]) was “inactive” in each case. In addition, the Potency result in test [15], in [10], in [11], in test [4], in test [6] and in test [7] was “inactive” throughout. For the same molecule, the result in test [2], in test [14] and in [5] was inactive.
As for `CC1(C)C(=O)N(Cl)C(=O)N1Br`, the Potency entry (in [1]; in [3]; in [12]; with Aromatase (Homo sapiens); in test [8]; in test [13]) was “inactive” in each case. The Potency result in test [15], in test [9], in test [10], in [4], in test [6] and in test [7] was “inactive” throughout. Also, the molecule was called inactive in test [2], in [14] and in test [5].
In the case of `ClC(Cl)Cl`, the Potency result (in test [1]; in test [3]; in test [12]; with Aromatase (Homo sapiens); in test [8]; in test [13]) was “inactive” each time. Moreover, the Potency result in [10], in [11], in [4], in [6] and in [7] was “inactive” throughout. Besides, the molecule was classed as inactive in test [2], in test [14] and in test [5].
In the case of `C=O`, the Potency entry (in test [1]; in test [3]; in test [12]; with Aromatase (Homo sapiens); in [8]; in test [13]) was “inactive” each time. Also, the Potency entry in test [10], in test [11], in test [4], in [6] and in [7] was “inactive” throughout. Moreover, the outcome in [2], in test [14] and in test [5] was inactive.
For the molecule `CC1(C)S[C@@H]2[C@H](NC(=O)C(C(=O)O)c3ccccc3)C(=O)N2[C@H]1C(=O)O` (stereo partly specified), the Potency result (in [1]; in [3]; in test [12]; with Aromatase (Homo sapiens); in test [8]; in test [13]) was “inactive” each time. In addition, the Potency entry in [15], in test [10], in test [4], in test [6] and in test [7] was “inactive” in each case. In addition, the molecule was classed as inactive in test [2], in test [14] and in test [5].
Regarding `CN1C(=O)CC(c2ccccc2)C1=O` (stereo unspecified), the Potency entry (in test [1]; in [3]; in test [12]; with Aromatase (Homo sapiens); in test [8]; in [13]) was “inactive” throughout. Besides, the Potency entry in [15], in test [10], in test [11], in [4], in [6] and in test [7] was “inactive” in each case. For the same molecule, the molecule was classed as inactive in test [2], in test [14] and in test [5].
On to `O=C(O)[C@@H]1CSCN1`, for which the Potency entry (in test [1]; in test [3]; in the test with Aromatase (Homo sapiens); in [8]; in test [13]; in [15]) was “inactive” in each case. In addition, the Potency result in [10], in test [11], in test [4], in test [6] and in test [7] was “inactive” throughout. In addition, the result in test [2], in [14] and in test [5] was inactive.
In the case of `CN(CC1(C)CCCO1)S(=O)(=O)c1ccc(Cl)c(S(N)(=O)=O)c1` (stereo unspecified), the Potency result (in [1]; in test [3]; in the test with Aromatase (Homo sapiens); in test [8]; in test [13]; in test [15]) was “inactive” throughout. The Potency entry in [9], in [10], in [11], in [4], in test [6] and in test [7] was “inactive” throughout. The molecule was called inactive in test [2], in [14] and in test [5].
Regarding `CCCCNc1cc(C(=O)O)cc(S(N)(=O)=O)c1Oc1ccccc1`, the Potency result (in [1]; in [3]; in test [12]; with Aromatase (Homo sapiens); in test [8]; in test [13]) was “inactive” in each case. In addition, the Potency result in test [10], in [11], in test [4], in test [6] and in test [7] was “inactive” each time. Further, the outcome in test [2], in test [14] and in test [5] was inactive.
